Targets with a hit are over-represented here; the source holds about 7,900 in all. About 0.6% of all pairs of compound and target were hits. Unmarked numbers belong to inactive results.
Experiments:
Assay in all cases: log2 fold change, soluble protein after heating vs DMSO (PISA); higher = thermal stabilisation; K562 cells, 10 uM, 30 min; active = over 0.2 and 3.5 SD of the protein, either way, in both replicates (recomputed)
[1] = compound: CC[C@@H]1C(=O)N(C)c2cnc(Nc3ccc(C(=O)NC4CCN(C)CC4)cc3OC)nc2N1C1CCCC1
Summary of the method: (§1)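 K562 cells at 2×10^6 cells/mL were treated for 30 min with 10 μM compound, and aliquots were heated for 3 min over 48°C-58°C before pooling. Extraction used PBS with 0.5% NP-40 at 4°C, and soluble protein was the supernatant after 21,000xg for 90 min, measured by TMTpro 16plex LC-MS/MS with channel sums equalised. Thermal stability values, relative to control samples and from duplicates, are log2 fold changes.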

[2] = compound: CC[C@@H]1C(=O)N(C)c2cnc(Nc3ccc(C(=O)N[C@H]4CC[C@H](N5CCN(CC6CC6)CC5)CC4)cc3OC)nc2N1C(C)C [volasertib]
Summary of the method: as §1

[3] = compound: CC[C@H](C)N1C=C(C2=C(C=C(C=C21)C3=CN=C(C=C3)N4CCNCC4)C(=O)NCC5=C(C=C(NC5=O)C)C)C
Summary of the method: as §1

[4] = compound: CC[C@H](C)[C@@H](C(=O)N[C@@H]([C@@H](C)O)C(=O)N[C@@H](CC(C)C)C(=O)[C@]1(CO1)C)NC(=O)[C@H]([C@@H](C)CC)N(C)C(=O)C [epoxomicin]
Summary of the method: as §1

[5] = compound: CCn1c(C(=O)N(C2CC2)C2CC2)cc2c3c(ncn3C)c(Nc3cc(C)n(C)n3)nc21
Summary of the method: as §1

[6] = compound: CCn1cc(-c2ccnc3[nH]c(-c4cccc(CN(C)C)c4)cc23)c(-c2ccc(NC(=O)N(C)C)cc2)n1
Summary of the method: as §1

[7] = compound: CN(C)CC(=O)Nc1ccc2[nH]c(=O)c3ccccc3c2c1
Summary of the method: as §1

[8] = compound: CN(CCOC1=CC=C(C=C1)C[C@H]2C(=O)NC(=O)S2)C3=CC=CC=N3 (racemic) [rosiglitazone]
Summary of the method: as §1

[9] = compound: CN1C2=C(C3=C1C(=O)N(N=C3)CC4=CC(=CC=C4)N)SC(=C2)S(=O)C
Summary of the method: as §1

[10] = compound: CN1CCC(CNc2ccc3ncc(-c4cccc(OC(F)(F)F)c4)n3n2)CC1
Summary of the method: as §1

[11] = compound: CN1CCN(CCOc2cc(OC3CCOCC3)c3c(Nc4c(Cl)ccc5c4OCO5)ncnc3c2)CC1 [saracatinib]
Summary of the method: as §1

[12] = compound: CN1CCN(c2nc(C3=C(c4c[nH]c5ccccc45)C(=O)NC3=O)c3ccccc3n2)CC1 [sotrastaurin]
Summary of the method: as §1

[13] = compound: CN1CC[C@H](c2c(O)cc(O)c3c(=O)cc(-c4ccccc4Cl)oc23)[C@H](O)C1 [alvocidib]
Summary of the method: as §1

[14] = compound: CN1CCc2c(c3ccccc3n2Cc2ccc(C(=O)NO)cc2)C1 [Tubastatin A]
Summary of the method: as §1

[15] = compound: CNC(=O)C1=CC=CC=C1NC2=NC(=NC=C2Cl)NC3=C(C=C(C=C3)N4CCOCC4)OC
Summary of the method: as §1

[16] = compound: CNC(=O)c1ccc(Nc2ncc(C(F)(F)F)c(NCc3nccnc3N(C)S(C)(=O)=O)n2)cc1 [defactinib]
Summary of the method: as §1

[17] = compound: CNCc1ccc(-c2[nH]c3cc(F)cc4c3c2CCNC4=O)cc1 [rucaparib]
Summary of the method: as §1

[18] = compound: CNc1nc(-c2ccc3c(N)n[nH]c3c2)cc(N2C[C@@H](C(=O)NC3CCCCC3)CC[C@H]2C)n1
Summary of the method: as §1

[19] = compound: COC(=O)N[C@@H](C)CNc1nccc(-c2cn(C(C)C)nc2-c2cc(Cl)cc(NS(C)(=O)=O)c2F)n1 [encorafenib]
Summary of the method: as §1

[20] = compound: COC(=O)[C@H](CCSC)NC(=O)C1=C(C=C(C=C1)NC[C@H](CS)N)C2=CC=CC=C2
Summary of the method: as §1

UniProt Q9BPX3, sequence (Q9BPX3 whole entry, looked up): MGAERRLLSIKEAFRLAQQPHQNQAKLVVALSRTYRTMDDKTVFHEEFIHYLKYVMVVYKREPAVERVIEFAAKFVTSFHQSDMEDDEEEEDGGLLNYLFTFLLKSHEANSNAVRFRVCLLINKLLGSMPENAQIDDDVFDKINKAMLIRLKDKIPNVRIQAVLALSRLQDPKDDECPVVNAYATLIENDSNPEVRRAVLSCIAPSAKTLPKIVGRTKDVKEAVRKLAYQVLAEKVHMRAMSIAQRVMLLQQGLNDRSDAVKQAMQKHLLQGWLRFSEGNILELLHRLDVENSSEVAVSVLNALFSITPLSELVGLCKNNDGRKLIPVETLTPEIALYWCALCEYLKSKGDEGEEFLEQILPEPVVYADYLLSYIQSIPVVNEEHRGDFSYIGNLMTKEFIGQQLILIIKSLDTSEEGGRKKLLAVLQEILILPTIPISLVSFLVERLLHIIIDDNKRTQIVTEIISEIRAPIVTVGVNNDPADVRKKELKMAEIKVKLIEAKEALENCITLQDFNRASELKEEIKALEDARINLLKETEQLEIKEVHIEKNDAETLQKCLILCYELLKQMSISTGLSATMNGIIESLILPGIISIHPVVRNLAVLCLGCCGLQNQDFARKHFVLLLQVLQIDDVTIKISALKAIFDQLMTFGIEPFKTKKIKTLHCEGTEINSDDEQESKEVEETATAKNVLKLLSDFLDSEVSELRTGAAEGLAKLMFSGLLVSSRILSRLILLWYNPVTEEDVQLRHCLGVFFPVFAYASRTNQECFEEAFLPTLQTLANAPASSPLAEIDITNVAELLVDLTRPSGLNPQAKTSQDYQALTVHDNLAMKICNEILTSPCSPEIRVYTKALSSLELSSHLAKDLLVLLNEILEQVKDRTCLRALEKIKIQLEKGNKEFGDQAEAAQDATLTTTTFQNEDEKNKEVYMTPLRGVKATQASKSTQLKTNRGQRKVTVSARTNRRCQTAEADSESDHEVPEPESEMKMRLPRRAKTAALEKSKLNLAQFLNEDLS
UniProt Q9BZQ8, sequence (Q9BZQ8 whole entry, looked up): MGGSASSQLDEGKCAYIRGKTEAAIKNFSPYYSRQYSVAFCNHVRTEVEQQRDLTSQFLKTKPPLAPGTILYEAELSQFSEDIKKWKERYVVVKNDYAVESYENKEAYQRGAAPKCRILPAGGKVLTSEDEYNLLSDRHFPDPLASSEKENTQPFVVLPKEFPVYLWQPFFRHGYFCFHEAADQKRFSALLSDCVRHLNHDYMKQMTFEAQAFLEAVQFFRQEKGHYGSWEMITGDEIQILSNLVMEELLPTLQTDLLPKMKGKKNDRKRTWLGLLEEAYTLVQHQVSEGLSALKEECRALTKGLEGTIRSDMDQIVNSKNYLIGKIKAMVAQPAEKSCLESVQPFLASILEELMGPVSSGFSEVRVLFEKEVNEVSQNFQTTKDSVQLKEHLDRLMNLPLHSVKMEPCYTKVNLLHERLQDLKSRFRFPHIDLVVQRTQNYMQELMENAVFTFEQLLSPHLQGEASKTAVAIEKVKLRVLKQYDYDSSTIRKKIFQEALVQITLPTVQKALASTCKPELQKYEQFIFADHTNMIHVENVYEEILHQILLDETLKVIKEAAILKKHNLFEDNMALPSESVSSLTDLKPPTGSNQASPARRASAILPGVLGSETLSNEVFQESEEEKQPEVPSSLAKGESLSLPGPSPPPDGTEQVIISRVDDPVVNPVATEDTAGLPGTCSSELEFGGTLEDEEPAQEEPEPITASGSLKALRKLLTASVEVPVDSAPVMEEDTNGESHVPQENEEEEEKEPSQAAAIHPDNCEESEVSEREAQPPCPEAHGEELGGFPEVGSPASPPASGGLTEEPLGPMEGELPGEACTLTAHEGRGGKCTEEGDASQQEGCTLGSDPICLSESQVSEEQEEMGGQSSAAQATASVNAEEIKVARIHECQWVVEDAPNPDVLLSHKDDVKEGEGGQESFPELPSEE
UniProt Q16795, sequence (Q16795 whole entry, looked up): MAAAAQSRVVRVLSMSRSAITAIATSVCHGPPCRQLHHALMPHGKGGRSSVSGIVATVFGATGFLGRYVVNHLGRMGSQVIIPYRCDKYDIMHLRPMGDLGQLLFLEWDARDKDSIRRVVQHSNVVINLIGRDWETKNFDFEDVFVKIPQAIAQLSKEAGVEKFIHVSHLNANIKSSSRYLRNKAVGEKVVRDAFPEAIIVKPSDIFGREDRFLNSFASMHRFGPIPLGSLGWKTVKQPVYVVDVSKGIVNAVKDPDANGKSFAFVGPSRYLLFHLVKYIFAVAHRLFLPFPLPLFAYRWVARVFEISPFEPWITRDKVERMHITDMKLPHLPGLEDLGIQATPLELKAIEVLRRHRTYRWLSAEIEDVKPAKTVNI
UniProt Q8N543, sequence (Q8N543 whole entry, looked up): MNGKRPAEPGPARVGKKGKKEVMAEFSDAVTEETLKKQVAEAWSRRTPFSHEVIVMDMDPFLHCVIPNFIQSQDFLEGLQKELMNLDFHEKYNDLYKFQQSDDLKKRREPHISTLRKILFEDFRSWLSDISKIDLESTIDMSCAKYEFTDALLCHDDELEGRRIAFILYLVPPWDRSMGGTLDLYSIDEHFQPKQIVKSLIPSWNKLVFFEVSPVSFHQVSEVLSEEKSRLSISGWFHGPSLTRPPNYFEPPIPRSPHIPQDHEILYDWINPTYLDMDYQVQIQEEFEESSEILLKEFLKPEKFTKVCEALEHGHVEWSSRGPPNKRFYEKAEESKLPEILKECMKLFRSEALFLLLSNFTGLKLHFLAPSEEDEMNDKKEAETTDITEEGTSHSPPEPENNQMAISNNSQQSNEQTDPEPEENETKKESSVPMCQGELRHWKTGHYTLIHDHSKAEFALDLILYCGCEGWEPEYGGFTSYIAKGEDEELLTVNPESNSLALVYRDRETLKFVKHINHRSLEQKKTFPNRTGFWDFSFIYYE
UniProt P56556, sequence (P56556 whole entry, looked up): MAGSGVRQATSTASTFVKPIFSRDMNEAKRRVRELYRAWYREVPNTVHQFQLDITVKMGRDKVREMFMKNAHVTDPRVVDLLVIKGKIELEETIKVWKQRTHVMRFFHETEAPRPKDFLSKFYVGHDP
UniProt O60313, sequence (O60313 whole entry, looked up): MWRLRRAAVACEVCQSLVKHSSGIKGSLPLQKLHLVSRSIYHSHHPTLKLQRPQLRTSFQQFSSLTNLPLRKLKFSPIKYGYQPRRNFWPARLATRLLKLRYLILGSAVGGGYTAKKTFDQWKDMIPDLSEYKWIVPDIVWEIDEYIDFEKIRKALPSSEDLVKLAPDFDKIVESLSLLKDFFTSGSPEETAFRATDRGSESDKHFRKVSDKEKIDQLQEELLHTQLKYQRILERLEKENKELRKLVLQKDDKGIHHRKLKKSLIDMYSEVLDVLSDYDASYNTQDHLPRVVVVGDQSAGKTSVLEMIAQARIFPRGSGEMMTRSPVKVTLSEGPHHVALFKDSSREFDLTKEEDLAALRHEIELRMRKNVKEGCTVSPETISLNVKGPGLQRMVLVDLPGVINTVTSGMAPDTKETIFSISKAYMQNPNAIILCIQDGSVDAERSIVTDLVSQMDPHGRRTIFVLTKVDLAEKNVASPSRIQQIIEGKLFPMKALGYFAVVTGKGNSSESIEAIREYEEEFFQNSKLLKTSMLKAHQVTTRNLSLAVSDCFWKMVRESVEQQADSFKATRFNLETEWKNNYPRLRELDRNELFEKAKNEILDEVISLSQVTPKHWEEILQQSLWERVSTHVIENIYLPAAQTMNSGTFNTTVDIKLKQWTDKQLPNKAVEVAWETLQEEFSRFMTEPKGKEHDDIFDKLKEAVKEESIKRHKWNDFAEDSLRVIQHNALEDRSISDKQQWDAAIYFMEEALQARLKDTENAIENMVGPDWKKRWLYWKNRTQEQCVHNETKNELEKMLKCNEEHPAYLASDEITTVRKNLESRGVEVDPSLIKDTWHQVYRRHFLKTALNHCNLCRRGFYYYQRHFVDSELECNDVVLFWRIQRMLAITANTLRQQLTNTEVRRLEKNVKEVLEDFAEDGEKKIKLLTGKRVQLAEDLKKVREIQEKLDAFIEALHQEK
UniProt Q9Y2A7, sequence (Q9Y2A7 whole entry, looked up): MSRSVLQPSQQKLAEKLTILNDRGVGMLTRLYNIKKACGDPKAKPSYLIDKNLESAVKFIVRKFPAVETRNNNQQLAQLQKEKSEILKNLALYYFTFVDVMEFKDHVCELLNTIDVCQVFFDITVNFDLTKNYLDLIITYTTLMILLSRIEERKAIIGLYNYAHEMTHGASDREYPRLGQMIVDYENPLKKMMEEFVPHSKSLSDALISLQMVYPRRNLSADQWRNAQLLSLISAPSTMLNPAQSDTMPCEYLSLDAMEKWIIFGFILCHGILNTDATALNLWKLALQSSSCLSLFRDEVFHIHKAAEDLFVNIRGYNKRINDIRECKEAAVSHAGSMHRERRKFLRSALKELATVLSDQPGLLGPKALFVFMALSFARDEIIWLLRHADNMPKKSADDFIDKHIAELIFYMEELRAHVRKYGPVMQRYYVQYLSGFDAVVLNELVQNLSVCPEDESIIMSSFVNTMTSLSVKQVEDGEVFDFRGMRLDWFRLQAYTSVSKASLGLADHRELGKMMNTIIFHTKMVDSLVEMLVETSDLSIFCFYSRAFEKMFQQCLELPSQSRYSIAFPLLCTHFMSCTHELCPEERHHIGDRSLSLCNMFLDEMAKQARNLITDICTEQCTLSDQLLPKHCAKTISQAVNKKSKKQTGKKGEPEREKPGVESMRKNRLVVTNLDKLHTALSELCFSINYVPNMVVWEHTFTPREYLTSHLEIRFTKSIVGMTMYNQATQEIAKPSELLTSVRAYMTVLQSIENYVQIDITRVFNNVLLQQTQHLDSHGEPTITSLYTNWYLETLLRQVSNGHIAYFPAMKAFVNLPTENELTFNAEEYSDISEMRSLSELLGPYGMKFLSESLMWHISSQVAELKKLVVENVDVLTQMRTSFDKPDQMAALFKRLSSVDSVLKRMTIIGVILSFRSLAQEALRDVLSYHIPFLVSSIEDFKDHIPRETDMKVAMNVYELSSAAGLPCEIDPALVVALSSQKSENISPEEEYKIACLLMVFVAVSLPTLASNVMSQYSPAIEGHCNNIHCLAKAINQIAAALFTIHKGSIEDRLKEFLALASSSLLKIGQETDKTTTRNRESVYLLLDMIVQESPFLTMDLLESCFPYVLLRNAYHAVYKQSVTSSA

Target | log2 fold change [1] | log2 fold change [2] | log2 fold change [3] | log2 fold change [4] | log2 fold change [5] | log2 fold change [6] | log2 fold change [7] | log2 fold change [8] | log2 fold change [9] | log2 fold change [10] | log2 fold change [11] | log2 fold change [12] | log2 fold change [13] | log2 fold change [14] | log2 fold change [15] | log2 fold change [16] | log2 fold change [17] | log2 fold change [18] | log2 fold change [19] | log2 fold change [20]
NIPSNAP2 (UniProt O75323) | 0.043 | 0.009 | -0.003 | 0.07 | 0.009 | -0.115 | -0.041 | 0.005 | -0.083 | 0.028 | -0.017 | -0.082 | 0.031 | -0.019 | 0.104 | -0.003 | -0.085 | -0.08 | -0.028 | 0.033
OGFOD1 (UniProt Q8N543) | 0.049 | 0.038 | -0.025 | 0.042 | 0.007 | -0.013 | -0.022 | 0.059 | -0.022 | -0.051 | 0.007 | 0.024 | -0.026 | -0.163 | 0.012 | -0.027 | -0.051 | -0.028 | -0.028 | 0.041
NCAPG (UniProt Q9BPX3) | -0.105 | -0.506 (active) | 0.059 | 0.023 | -0.002 | 0.003 | 0.04 | 0.066 | 0.004 | 0.092 | -0.077 | -0.122 | -0.053 | 0.026 | 0.106 | -0.067 | 0.078 | -0.004 | 0.093 | -0.039
NDUFA9 (UniProt Q16795) | -0.082 | -0.26 (active) | 0.073 | 0.03 | -0.029 | -0.053 | 0.035 | 0.064 | -0.017 | -0.367 (active) | -0.003 | -0.008 | -0.022 | -0.013 | -0.034 | -0.011 | -0.038 | 0.036 | 0.048 | -0.004
NCKAP1 isoform 2 (UniProt Q9Y2A7) | 0.002 | -0.25 (active) | 0.031 | 0.01 | -0.003 | -0.036 | 0.043 | 0.011 | -0.042 | -0.027 | 0.02 | -0.031 | -0.06 | 0.027 | 0.006 | -0.071 | -0.022 | 0.019 | 0 | -0.007
MORC3 (UniProt Q14149) | -0.141 | -0.509 (active) | 0.086 | 0.125 | -0.02 | -0.027 | 0.071 | 0.084 | -0.058 | -0.017 | 0 | -0.141 | -0.08 | -0.247 | 0.249 | -0.184 | 0.044 | -0.02 | 0.076 | -0.048
OPA1 isoform 2 (UniProt O60313) | -0.187 | -0.264 | 0.039 | 0.027 | -0.047 | -0.081 | 0.023 | 0.07 | -0.013 | -0.347 (active) | -0.072 | -0.005 | -0.047 | 0.054 | -0.047 | -0.024 | -0.001 | 0.064 | 0.056 | -0.047
OSBPL8 (UniProt Q9BZF1) | -0.068 | -0.026 | 0.062 | -0.118 | 0.271 | 0.061 | 0.055 | 0.031 | 0.09 | -0.114 | -0.175 | -0.054 | -0.011 | 0.078 | 0.11 | 0.025 | 0.232 | 0.488 (active) | 0.167 | -0.078
NDUFA6 (UniProt P56556) | -0.069 | -0.252 | 0.098 | 0.115 | -0.086 | -0.089 | 0.081 | 0.116 | -0.022 | -0.072 | -0.037 | 0.003 | -0.122 | 0.021 | -0.039 | -0.068 | 0.006 | 0.044 | 0.034 | -0.039
NANS (UniProt Q9NR45) | 0.015 | -0.013 | 0.032 | 0.016 | 0.04 | -0.041 | 0.009 | 0.032 | -0.434 (active) | 0.034 | 0.022 | -0.058 | -0.091 | -0.026 | 0.034 | -0.033 | -0.084 | 0.051 | 0.004 | -0.015
MND1 (UniProt Q9BWT6) | -0.081 | -0.175 | -0.036 | 0.049 | 0.045 | -0.076 | -0.015 | -0.008 | 0.04 | -0.468 (active) | 0.006 | 0.036 | 0.011 | -0.006 | -0.029 | -0.021 | 0.05 | -0.059 | -0.15 | 0.023
NCOA7 (UniProt Q8NI08) | -0.035 | -0.287 (active) | 0.124 | 0.021 | -0.091 | -0.004 | -0.002 | 0.099 | -0.009 | -0.265 | -0.05 | -0.074 | -0.052 | -0.02 | -0.011 | -0.099 | -0.029 | -0.064 | 0.019 | 0.039
NA, A0A096LPI6 | 0.023 | 0.044 | -0.056 | -0.017 | 0.042 | 0.029 | -0.002 | -0.019 | -0.03 | 0.016 | 0.05 | 0.017 | -0.02 | -0.037 | 0.005 | 0 | 0.007 | -0.055 | -0.009 | 0.019
MTHFS (UniProt P49914) | 0.082 | 0.236 (active) | 0.034 | 0.11 | 0.031 | 0.02 | 0.034 | 0.046 | -0.022 | -0.019 | -0.023 | -0.017 | -0.078 | 0.043 | 0.065 | -0.053 | 0.013 | -0.004 | 0.007 | 0.014
NSDHL (UniProt Q15738) | -0.005 | 0.084 | 0.105 | -0.004 | 0.08 | -0.018 | 0.012 | 0.002 | -0.193 | -0.001 | -0.07 | 0.043 | -0.051 | -0.004 | 0.072 | -0.037 | -0.094 | 0.041 | -0.019 | -0.021
NIBAN1 (UniProt Q9BZQ8) | -0.16 | -0.428 (active) | 0.073 | 0.066 | -0.039 | -0.085 | 0.022 | 0.055 | 0.04 | -0.208 | -0.051 | -0.086 | -0.037 | 0.004 | -0.013 | -0.111 | 0.08 | 0.013 | 0.144 | -0.017

Reference: the supplement of paper PMC10849652
